Bioassay records (PubChem)
ST2 IL33 inh – inhibitors of human ST2 (IL1RL1) binding to IL-33, primary screen, biochemical, AlphaLISA | Interleukin-1 receptor-like 1 (Homo sapiens), Q01638 | AlphaLISA ST2-Fc/biotin-IL-33 interaction, 1 h | inhibition, % for hits at 17 µM | hit rate 2.3% among 78,000; in the data active = inhibition above about 30%
Target sequence (Q01638 whole entry, looked up): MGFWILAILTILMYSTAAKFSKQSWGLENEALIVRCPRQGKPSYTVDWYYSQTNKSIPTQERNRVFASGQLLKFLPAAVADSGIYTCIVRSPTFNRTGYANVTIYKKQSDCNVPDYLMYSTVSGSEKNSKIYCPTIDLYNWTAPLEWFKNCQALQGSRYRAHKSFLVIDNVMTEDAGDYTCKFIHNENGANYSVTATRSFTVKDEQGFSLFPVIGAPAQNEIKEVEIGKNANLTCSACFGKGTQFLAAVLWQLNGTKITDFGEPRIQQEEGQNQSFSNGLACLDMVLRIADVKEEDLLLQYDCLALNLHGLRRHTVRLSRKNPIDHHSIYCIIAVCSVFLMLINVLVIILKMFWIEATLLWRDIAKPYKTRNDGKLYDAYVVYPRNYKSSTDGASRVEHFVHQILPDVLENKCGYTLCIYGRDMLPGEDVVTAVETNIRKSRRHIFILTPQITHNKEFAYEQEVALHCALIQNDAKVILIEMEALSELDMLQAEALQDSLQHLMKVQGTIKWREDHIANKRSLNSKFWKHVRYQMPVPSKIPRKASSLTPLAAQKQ
Large screens that a line does not name were inactive. Only a selection was taken, and hits are over-represented in it overall.

Cc1ccc(CNC(=O)CN2C(=O)/C(=C/c3ccccc3F)Sc3ccccc32)cc1	none
CCOc1ccc(-c2nc3cc(N=Cc4cc([N+](=O)[O-])ccc4O)ccc3o2)cc1	none
Cc1cc(Br)ccc1NC(=O)C1COc2ccccc2O1 (configuration not stated)	none
CCN(CC)Cc1cnc2c(C(=O)N3C[C@H]4CC=CC[C@H]4C3)cnn2c1	none
CN1CCN(CCCOc2ccc(C(C)(C)c3ccccc3)cc2)CC1	none
O=C1C[C@@H]2CCN(Cc3ccccc3)C[C@@H]2CCN1C1CCCCC1	ST2 IL33 inh 76%
CCOc1ccc(N2C(=O)S/C(=C\c3ccc(OC)cc3)C2=O)cc1	none
c1ccc(C2(c3ccccc3)OC(c3cccnc3)Nc3ccccc32)cc1 (configuration not stated)	ST2 IL33 inh 35%
COc1cccc(-n2c(O)c(C=Nc3ccc(Cl)cc3)c3ccccc3c2=O)c1	none
CCOC(=O)c1cc2c(ccc3oc4c(c32)CCCC4)oc1=O	none
COc1ccc(-n2nc(C(=O)NCc3ccco3)c3c4ccccc4n(C)c3c2=O)cc1Cl	none
COc1ccc(Nc2cc(C)nc(Nc3ccc(NC(=O)C4CCCCC4)cc3)n2)cc1	ST2 IL33 inh 34%
Cc1ccc(NC(=O)c2c(O)c3ccccc3[nH]c2=O)c(C)c1	none
COc1ccc(OC)c(N2C(=O)CC(N3CCN(c4ccc(F)cc4)CC3)C2=O)c1 (configuration not stated)	ST2 IL33 inh 31%
Cc1nc([N+](=O)[O-])cn1-c1cccc(O)c1	none
O=C1CC(c2ccccc2)CC2=C1C(c1cc(Br)ccc1F)Nc1ccccc1N2 (configuration not stated)	none
COc1cccc(-c2ccccc2NC(=O)C2CCN(Cc3cccc4ncccc34)CC2)c1	none
O=c1[nH]c2ccccc2n1CCCSc1nc2ccccc2o1	none
CSc1cccc(NC(=O)CSc2cc(=O)n(C)c3ccccc23)c1	none
Cc1ccc(CCC(=O)N2CCC(Cn3cc(CO)nn3)CC2)cc1C	none
COc1ccccc1Cc1nc(-c2ccc([N+](=O)[O-])cc2)no1	ST2 IL33 inh 30%
CCc1ccc(CN2CCCC(CO)C2)cc1 (configuration not stated)	none
CCC(C)NC(=O)C1CCCN(S(=O)(=O)CC)C1 (configuration not stated)	none
Cc1ccc(C(=O)CN2C3=NCCCN3c3ccccc32)cc1	none
Cc1cc(C(=O)Nc2ccc(N3CCOCC3)cc2)ccc1[N+](=O)[O-]	none
O=C(c1ccc2c(c1)C1C=CCC1C(c1ccc([N+](=O)[O-])cc1)N2)N1CCCCCC1 (configuration not stated)	ST2 IL33 inh 40%
Cc1ccc(C(c2sc3nc(C)nn3c2O)N2CCC(C(N)=O)CC2)cc1 (configuration not stated)	none
O=C1NC[C@@H](CCC(=O)N2CCN(c3ccccn3)CC2)N2C[C@@H](NCc3cccc(Cl)c3)C[C@@H]12	none
COc1ccccc1C1C2=C(CCCC2=O)Nc2ccccc2N1C(=O)c1ccccc1 (configuration not stated)	none
COC(CN(C(C)=O)C1CCCc2c1[nH]c1ccc(C)cc21)OC (configuration not stated)	none
CCOC(=O)C1C(=O)C=C(c2cccc(OC)c2)CC1c1ccc(OC)c(OC)c1 (configuration not stated)	none
COc1ccc2c(c1)C(C)=CC(C)(C)N2	ST2 IL33 inh 42%
Cc1ccc(Nc2nc3ccccc3c(=O)s2)cc1	none
O=c1[nH]c(-c2cccc(O)c2)nc2c1cnn2-c1ccccc1	none
O=C1Nc2ccccc2C(O)(C(=O)NCc2ccc3c(c2)OCO3)N1c1ccccc1 (configuration not stated)	ST2 IL33 inh 30.0%
Cc1ccc(C)c(NS(C)(=O)=O)c1	none
O=C(O)c1cccc(NC2=CC(=NS(=O)(=O)c3cccs3)c3ccccc3C2=O)c1	ST2 IL33 inh 40%
Cc1ccc(C(=O)Nc2ccc(Cl)cc2F)o1	none
COc1ccc(-c2cc(=O)c3cc(F)ccc3o2)cc1OC	none
O=C(c1cccc(F)c1)N1CCN(c2ccc(Cl)cc2)CC1	none
Cc1cn(-c2ccccc2)[nH]c1=O	none
O=C1N=c2ccc(F)cc2=C1c1sc(Nc2ccc(F)cc2)nc1O	ST2 IL33 inh 48%
O=[N+]([O-])c1cccc(-c2ncnn2-c2ccc(Br)cc2F)c1	none
c1ncn(CCN2CCN(C3CCC4(CCNCC4)CC3)CC2)n1	none
CS(=O)(=O)c1ccc2nc(NC(=O)/C=C/c3ccc(Cl)cc3)sc2c1	none
COc1ccc(-c2cc(C(=O)Nc3sc4c(c3C(N)=O)CCCC4)no2)cc1OC	none
O=C(Nc1ccccc1-c1ccccc1)c1ccc(Br)o1	none
COc1ccc(NC(=O)CN2C(=O)c3ccc([N+](=O)[O-])cc3C2=O)c(OC)c1	none
Oc1ccccc1/C=C/c1nc(-c2ccccc2O)n(-c2ccccc2)n1	ST2 IL33 inh 36.0%
CC(C)C(C(=O)Nc1ccccc1Br)N1C(=O)c2ccccc2C1=O (configuration not stated)	none
COc1cc(-c2ncnn2-c2ccc(Cl)cc2)cc(OC)c1OC	none
CCc1nc(-c2ccc(OC)c(C)c2)cc2cc(OC)c(OC)cc12	none
Cc1ccc2oc(=O)c(-c3nc4ccccc4s3)cc2c1	ST2 IL33 inh 36%
Cc1ccc(NC(=O)c2ccccc2C)cc1OCc1cc(=O)n2cccc(C)c2n1	ST2 IL33 inh 33%
COc1ccc(C2CC(c3ccc(OC)c(OC)c3)=NN2C(=O)CCC(=O)O)cc1 (configuration not stated)	none
O=C(NCCc1c[nH]c2ccccc12)c1cc2ccccn2n1	none
Cc1ccc(Nc2cc(C)nc(Nc3ccc(NC(=O)C4CCCCC4)cc3)n2)cc1	ST2 IL33 inh 30%
CCCCOc1ccc(N2C(=O)CC(NCC#N)C2=O)cc1 (configuration not stated)	none
Cc1ccc(C(=O)Nc2c3c(nn2-c2ccc(C)cc2)CSC3)cc1	none
CC(=O)N1CCN(c2ccc([N+](=O)[O-])c(NC(C)C34CC5CC(CC(C5)C3)C4)c2)CC1 (configuration not stated)	none
NC1=NC(=O)CC(C(=O)Nc2ccccc2)S1 (configuration not stated)	none
COCCCNC1=CC(=O)CC(c2ccccc2)C1 (configuration not stated)	none
CCc1nc2cccnc2n1C1CCN(S(=O)(=O)c2ccc(C(C)(C)C)cc2)CC1	none
Cc1ccc(NC(=O)Cn2c(-c3ccc4c(c3)OCO4)cn(-c3ccccc3)c2=O)cc1	ST2 IL33 inh 31.0%
CCn1nc(C)c(NC(=O)CN2CCCC2c2cc(C(C)C)on2)c1C (configuration not stated)	none
CC(C)C1N=C2c3ccccc3N=C(SCC(=O)NCCc3ccccc3)N2C1=O (configuration not stated)	none
COc1ccc(-n2nc(C(=O)NC3CC3)c3c4ccccc4n(C)c3c2=O)cc1Cl	none
CC1CCCC(N2CCC(N3CCCCC3)CC2)C1 (configuration not stated)	none
COc1ccccc1/C=C/C1=NC(=C\c2c(F)cccc2Cl)/C(=O)O1	none
O=C(c1cccc([N+](=O)[O-])c1)N1CCOCC1	none
CC(=O)Nc1cccc(NC(=O)Nc2cccc(Cl)c2)c1	none
COc1ccc(-n2c(SCC(N)=O)nc3c([nH]c4ccccc43)c2=O)cc1	none
COc1ccc(CN2CCCN(C)CC2)c(C)c1C	none
